# Assay results taken from PubChem BioAssay (NCI).
# Where “and” joins values, the source holds several entries; their conditions need not be identical. Identical values can stand only once. This is part of a sample that, as a whole, favours compounds with a hit. Of some 83,000 tested, about 20% had one in any assay.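 In brief: 96-well plates, 48 h treatment, single concentration, percent growth endpoint.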 Calls of active or inactive are those of the source. Where a SMILES comes first, the peptide text is derived from it. [ ]: non-standard residue; d: D form. ξ: configuration not given here. ξV = CC(C)C(N)C(=O)O
# Tested on: KM12 colon
# Assay: NCI-60 one-dose screen, 48 h (100 = growth as untreated, 0 = no growth, -100 = all killed)
# Conditions: 0.0025 µM
# Method: Growth inhibition of the KM12 human tumor cell line is measured as a screen for anti-cancer activity. Cells are grown in 96 well plates and exposed to the test compound for 48 hours. Compounds are tested at a single concentration, which is 10^-5 M for most compounds. The reported endpoint is percent growth (GI% or GIPRCNT), where numbers from 0 - 100% represent growth inhibition, and numbers from -100% - 0 represent cell death. For example, a value of 40 represents 60% growth inhibition. A value of 0 means no net growth occurred over the course of the experiment. A value of -40 indicates 40% of cells at the beginning of the experiment died by the end of the experiment. A value of -100 means all cells are dead at the end of the experiment.
# NCI-60 Human Tumor Cell Lines Screen was performed using the standard one-dose NCI protocol, which is described in more detail at https://dtp.cancer.gov/discovery_development/nci-60/default.htm.
# Compounds with GIPRCNT values below 10 were considered active. Activity score was based on GIPRCNT using the following formula: […]
# Score is 0 for GIPRCNT values of 100 or above, 50 for GIPRCNT values of 0, and 100 for GIPRCNT values of -100.
row,Compound,growth
1,COc1cccc2c1C(=O)c1c(O)c3c(c(O)c1C2=O)C[C@@](O)(C(=O)CO)C[C@@H]3OC1CC(N)C(O)C(C)O1 (stereo not given in full),93.1% (inactive)

# Same assay, conditions: 1 µM
row,Compound,growth
1,COc1cccc2c1C(=O)c1c(O)c3c(c(O)c1C2=O)C[C@@](O)(C(=O)CO)C[C@@H]3OC1CC(N)C(O)C(C)O1 (stereo not given in full),32.1% (inactive)

# Same assay, conditions: 10 µM
row,Compound,growth
1,Cc1cc(NS(=O)(=O)c2ccc(N=Nc3cc(N=Nc4ccc(S(=O)(=O)Nc5cc(C)nc(C)n5)cc4)c4c(NC(=O)C(Cl)Cl)cccc4c3OC(=O)C(Cl)Cl)cc2)nc(C)n1 (tested in a mixture with another compound),107% (inactive) and 106% (inactive)
2,CC(=O)Nc1cc(C)ccc1C,97.4% (inactive)
3,CC(C)C(NC(=O)CN)C(=O)O (stereo not given) (H-Gly-[ξV]-OH),109% (inactive) and 106% (inactive)
4,CN(C)C(=S)SC(=S)N(C)C,110% (inactive) and 97.3% (inactive)
5,Oc1ccc(N=Nc2ccccn2)c(O)c1,26.9% (inactive)
6,COc1cccc2c1C(=O)c1c(O)c3c(c(O)c1C2=O)C[C@@](O)(C(=O)CO)C[C@@H]3OC1CC(N)C(O)C(C)O1 (stereo not given in full),4.23% (active)
7,CCCC1CCC(=C2C(=O)CCC2=O)O1 (stereo not given),105% (inactive) and 108% (inactive)
8,CCCCCC(C)c1ccc(O)c(C)c1 (stereo not given),106% (inactive)
9,CCO/C=C1\SC(=S)N(c2cccc(O)c2)C1=O,97.2% (inactive)
10,Clc1ccc(/C=C/c2ccccn2)c(Cl)c1,71.4% (inactive)
11,CCCCCCCCCCSC(=N)N,23.2% (inactive)
12,CO[C@H](C(=O)[C@@H](O)[C@@H](C)O)[C@@H]1Cc2cc3cc(OC4CC(OC5CC(O)C(O)C(C)O5)C(O)C(C)O4)c(C)c(O)c3c(O)c2C(=O)[C@H]1OC1CC(OC2CC(OC3CC(C)(O)C(O)C(C)O3)C(O)C(C)O2)C(O)C(C)O1 (stereo not given in full),-5.71% (active)
13,O=[N+]([O-])C1=C(c2ccccc2)SC=C(c2ccccc2)S1,81.3% (inactive)
14,Clc1cc(Cl)c(Cl)nn1,105% (inactive)
15,O=C1NC(=O)c2cc([N+](=O)[O-])ccc21,110% (inactive)
16,CC(C)(C)CC(C)(C)c1ccc(OCCO)cc1,99.4% (inactive)
17,CC[N+](CC)=c1ccc2nc3c(cc(N)c4ccccc43)oc-2c1,-44.2% (active)
18,CCC(C)(C)c1cc(O)c(C(C)(C)CC)cc1O,55.3% (inactive)
19,CN1CCN(CCCN2c3ccccc3Sc3ccc(C(F)(F)F)cc32)CC1,40.2% (inactive)

row,Compound,growth
1,COc1cccc2c1C(=O)c1c(O)c3c(c(O)c1C2=O)C[C@@](O)(C(C)=O)C[C@@H]3OC1CC(N)C(O)C(C)O1 (stereo not given in full),-8.88% (active)
2,CC(=O)OCC(OC(C)=O)C(OC(C)=O)C(OC(C)=O)C(OC(C)=O)C(/C=N/Nc1ccccc1)=N/Nc1ccccc1 (stereo not given),45.3% (inactive)
3,NNc1c2ccccc2nc2ccccc12,36.7% (inactive)
4,O=C1C=C(O)c2ccccc2C1=O.[Ag],96.4% (inactive)
5,Cc1nc(N=C(N)N)nc2ccc3ccccc3c12,-9.2% (active)
6,COC(=O)C1C(O)C(C)C(O)C(C)C=C(C)C2=C3C(=C(C)C(=O)c4c(O)c(c(C)c(OC(C)=O)c43)NC(=O)C(C)=C/C=C\C(C)C(O)C(C)C1O)OCO2 (stereo not given),103% (inactive)
7,CSC1SCC2C(=O)N(C)C(C(C)C)C(=O)OCC(NC(=O)c3cnc4ccccc4n3)C(=O)NC(C)C(=O)N(C)C1C(=O)N(C)C(C(C)C)C(=O)OCC(NC(=O)c1cnc3ccccc3n1)C(=O)NC(C)C(=O)N2C (stereo not given),-5.74% (active)
8,CCN(CC)c1ccc(NC(C(=O)c2ccccc2)c2ccccc2)cc1 (stereo not given),65.1% (inactive)
9,COc1c(O)cc2oc3cc(O)c(CC=C(C)C)c(O)c3c(=O)c2c1CC=C(C)C,38.1% (inactive)
10,O=c1ccn(C2CC(O)C(COC(c3ccccc3)(c3ccccc3)c3ccccc3)O2)c(=O)[nH]1 (stereo not given),90.4% (inactive)
11,O=C(Nc1ccc(C(=O)O)c(O)c1)c1ccccc1,120% (inactive)
12,OC(CN1CCCC2CCCCC21)c1cc2ccccc2c2ccccc12 (stereo not given),15.9% (inactive)
13,OCC(O)C(O)C(O)C(/C=N/Nc1ccccc1)=N/Nc1ccccc1 (stereo not given),75.1% (inactive)
14,COc1ccc(CC(=O)c2ccc(O)cc2O)cc1,122% (inactive)
15,Nc1ccc2cc3ccc(N)cc3nc2c1,121% (inactive) and 9.1% (active)
16,N=S(c1ccccc1[N+](=O)[O-])c1ccccc1[N+](=O)[O-],88.8% (inactive)
17,CCN1/C(=C/C=C/C=C/c2sc3ccccc3[n+]2CC)Sc2ccccc21,-88.3% (active)
18,CCCCCCCCCCCCSC(=NC)NC,17.1% (inactive) and 44.8% (inactive)

# Same assay, conditions: 100 µM
row,Compound,growth
1,O=c1ccn(C2CC(O)C(COC(c3ccccc3)(c3ccccc3)c3ccccc3)O2)c(=O)[nH]1 (stereo not given),40.3% (inactive)
